The values below come from PubChem BioAssay (Tox21).

Molecules are shown by their SMILES. Inconclusive results are not listed. The source holds several records for some structures; these can differ, active in one and inactive in another. Activity calls are given as the source filed them. Unless noted, calls come from the whole dose curve; as a rule, active = well fitted curve in the direction sought with a large enough effect in the repeat runs; inconclusive = weak or mixed curves; inactive = no such curve, though single readings can be large; an effect the other way counts as inactive or inconclusive.

Experiment [1] can be described thus: A CellTox Green Cytotoxicity Assay to monitor cytotoxicity in HepG2 cells - 0 hour (AID 1224882). Note: nearly all actives have a fitted effect of over 35% in size. In short, it runs like this:
(§1)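 HepG2 cells, 600/well, preincubated 5 h with CellTox Green dye, then exposed to Tox21 compounds in DMSO at 37 C for up to 40 h. Dead-cell DNA fluorescence read at the indicated time point.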

Experiment [2] in a line: A CellTox Green Cytotoxicity Assay to monitor cytotoxicity in HepG2 cells - 32 hour (AID 1224883). Note: nearly all actives have a fitted effect of over 50% in size. Note: potency is the fitted concentration of half-maximal effect. In short, it runs like this: as §1
A short description of experiment [3]: A CellTox Green Cytotoxicity Assay to monitor cytotoxicity in HEK293 cells - 8 hour (AID 1224884). Note: nearly all actives have a fitted effect of over 35% in size. A digest of the protocol:
(§2)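 HEK293 cells, 600/well, were preincubated 5 hours and then exposed to compounds at 37 C for up to 40 hours. A cell-impermeant cyanine dye staining dead-cell DNA was read by fluorescence at 0, 8, 16, 24, 32 and 40 h time points.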

A short description of experiment [4]: qHTS RealTime-Glo MT Cell Viability Assay in HepG2 cells - 16 hour (AID 1224885). Note: nearly all actives have a fitted effect of over 50% in size. In short, it runs like this: (§3)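 qHTS, HepG2, 600 cells/well, RealTime-Glo (NanoLuc + prosubstrate) added with cells; 5 h preincubation; DMSO compound addition; 37 C; luminescence at 0/8/16/24/32/40 h.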
In general terms: Quantitative high-throughput screening tests each substance at several concentrations.

Experiment [5] can be described thus: qHTS RealTime-Glo MT Cell Viability Assay in HEK293 cells - 24 hour (AID 1224886). Note: nearly all actives have a fitted effect of over 50% in size. Note: potency is the fitted concentration of half-maximal effect. A digest of the protocol: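 Assay medium contained NanoLuc luciferase plus cell-permeant prosubstrate, added with HEK293 cells at 600 cells/well. After 5 h at 37 C/5% CO2 compounds were added; plates stayed at 37 C for 40 h with serial luminescence reads.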
Experiment [6] can be described thus: qHTS RealTime-Glo MT Cell Viability Assay in HEK293 cells - 8 hour (AID 1224887). Note: top concentration of the series differs between compounds; nearly all actives have a fitted effect of over 50% in size. In short, it runs like this:
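600 cells/well were plated with the nonlytic NanoLuc/prosubstrate reagent, pre-incubated 5 h, then given 23 nL of compound in DMSO. Incubation at 37 C for 40 h, with luminescence from viable-cell-reduced substrate read repeatedly from 0 h.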

Experiment [7] in a line: A CellTox Green Cytotoxicity Assay to monitor cytotoxicity in HEK293 cells - 16 hour (AID 1224888). Note: nearly all actives have a fitted effect of over 35% in size. A digest of the protocol: as §2
A short description of experiment [8]: qHTS RealTime-Glo MT Cell Viability Assay in HepG2 cells - 0 hour (AID 1224889). Note: nearly all actives have a fitted effect of over 50% in size. A digest of the protocol: as §3
The nature of experiment [9]: A CellTox Green Cytotoxicity Assay to monitor cytotoxicity in HepG2 cells - 8 hour (AID 1224890). Note: nearly all actives have a fitted effect of over 45% in size. In short, it runs like this: as §1
A short description of experiment [10]: qHTS assay to identify small molecule antagonists of the estrogen receptor alpha (ER-alpha) signaling pathway using the BG1 cell line in the presence of 0.1 nM 17-beta-estradiol - cell viability counter screen (AID 1259241). Note: nearly all actives have a fitted effect of over 40% in size. In short, it runs like this:
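Viability in VM7Luc4E2 cells after 22 hr compound exposure under 0.1 nM 17beta-estradiol stimulation, by CellTiter-Fluor.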

In experiment [11] the target is Estrogen receptor (Homo sapiens) (UniProt P03372). Kind of experiment: qHTS assay to identify small molecule antagonists of the estrogen receptor alpha (ER-alpha) signaling pathway using the BG1 cell line in the presence of 0.1 nM 17-beta-estradiol (AID 1259244). Note: nearly all actives have a fitted effect of over 50% in size. A digest of the protocol: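 VM7Luc4E2 cells (endogenous full-length ER-alpha, 4×ERE-luciferase), kept 5 days in phenol red-free, charcoal-stripped FBS medium; 4,000 cells/well. Compounds added with 0.1 nM (final) 17beta-estradiol, 22 hr at 37C; luminescence read with ONE-Glo after 30 min.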
Sequence of Estrogen receptor (Homo sapiens) (P03372 whole entry, looked up): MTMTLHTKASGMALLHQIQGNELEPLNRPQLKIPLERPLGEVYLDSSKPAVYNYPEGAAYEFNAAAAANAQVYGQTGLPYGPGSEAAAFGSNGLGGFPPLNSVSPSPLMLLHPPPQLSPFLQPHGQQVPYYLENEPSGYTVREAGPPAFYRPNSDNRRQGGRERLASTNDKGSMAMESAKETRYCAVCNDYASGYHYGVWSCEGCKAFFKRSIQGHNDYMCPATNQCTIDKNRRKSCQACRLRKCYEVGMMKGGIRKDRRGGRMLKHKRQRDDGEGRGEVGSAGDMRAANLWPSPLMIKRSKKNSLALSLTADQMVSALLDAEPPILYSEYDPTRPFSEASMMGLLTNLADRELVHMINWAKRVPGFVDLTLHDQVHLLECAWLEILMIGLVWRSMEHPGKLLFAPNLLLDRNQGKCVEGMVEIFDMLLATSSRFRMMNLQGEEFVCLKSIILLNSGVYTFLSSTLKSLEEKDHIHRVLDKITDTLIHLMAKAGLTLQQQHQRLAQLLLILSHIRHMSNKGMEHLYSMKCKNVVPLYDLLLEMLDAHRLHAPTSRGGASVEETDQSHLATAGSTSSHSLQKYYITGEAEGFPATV

Experiment [12] is described as follows: qHTS assay to identify small molecule HDAC inhibitors (AID 1259364). Note: top concentration of the series differs between compounds; nearly all actives have a fitted effect of over 45% in size. A digest of the protocol:
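Wild-type HCT-116 cells, plated overnight at 37 C, exposed to compounds 2 hr at 37 C; luminogenic HDAC-Glo substrate then added 30 min at room temperature. Luminescence reports relative endogenous class I/II HDAC activity.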

Experiment [13] is described as follows: qHTS assay to identify small molecule HDAC inhibitors - cell viability counter screen (AID 1259365). A digest of the protocol:
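Cytotoxicity was gauged in wild-type HCT-116 cells after a brief 2hr treatment with DMSO-dissolved compounds at 37C and 5% CO2, using CellTiter-Glo luminescence developed for 30min at room temperature.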

A short description of experiment [14]: qHTS assay to identify small molecule agonists of the sonic hedgehog signaling (Shh) pathway - cell viability counter screen (AID 1259366). Note: nearly all actives have a fitted effect of over 50% in size. A digest of the protocol:
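Stable Gli1-Luc NIH/3T3 clone, 2,000 cells/well. Compound exposure 24hr at 37C. Read-out: CellTiter-Fluor fluorescence.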

A short description of experiment [15]: qHTS assay to identify small molecule antagonists of the sonic hedgehog signaling (Shh) pathway - cell viability counter screen (AID 1259367). Note: nearly all actives have a fitted effect of over 55% in size. A digest of the protocol: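 Seed 3T3 Gli1-Luc cells at 2,000 per well; incubate 4 hr; add compound in DMSO, then conditioned medium; incubate at 37C with 5% CO2; add CellTiter-Fluor after 23 hr; read fluorescence 1 hr later.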

A short description of experiment [16]: qHTS assay to identify small molecule agonists of the sonic hedgehog signaling (Shh) pathway (AID 1259368; calls by dose curve;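 note: NIH/3T3-derived 3T3Gli1-Luc cells carrying a stable Gli1-driven firefly luciferase reporter; series mostly up to about 92 µM; nearly all actives have a fitted effect of over 15% in size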). A digest of the protocol:
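NIH/3T3-derived 3T3Gli1-Luc cells with stably integrated Gli1-driven firefly luciferase, 2,000 cells/well, compounds added after 4 hr. Incubated 24 hr at 37C, 5% CO2; luminescence read after 30 min with luciferase reagent at room temperature.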

Experiment [17] in a line: qHTS assay to identify small molecule antagonists of the androgen receptor (AR) signaling pathway using the MDA cell line in the presence of 0.5 nM R1881 - cell viability counter screen (AID 1259242). Note: nearly all actives have a fitted effect of over 45% in size. A digest of the protocol:
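MDA-kb2 cells (MMTV-luciferase, AR/GR responsive) were treated with compounds plus 0.5 nM R1881 (final) for 16 hr at 37C, 0% CO2. Viability was then read in the same wells as live-cell protease fluorescence (CellTiter-Fluor, 30 min).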

Experiment [18] in a line: qHTS assay to identify small molecule antagonists of the sonic hedgehog signaling (Shh) pathway (AID 1259369; calls by dose curve; note: nearly all actives have a fitted effect of over 45% in size; note: potency is the fitted concentration of half-maximal effect). A digest of the protocol:
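NIH/3T3-derived Gli1-Luc reporter cells plated 4 h, dosed with compound, then stimulated with conditioned medium for 24 h at 37 C. Firefly luciferase luminescence read after 30 min with detection reagent at room temperature.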

Experiment [19] in a line: qHTS assay to identify small molecule phospholipidosis (PLD) inducers (AID 1259344; active = well fitted curve in the direction sought with a large enough effect; an effect the other way counts as inactive or inconclusive). In short, it runs like this: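 Quantitative HTS in HepG2: compound plus LipidTOX Red dye for 24 h, paraformaldehyde fixation with Hoechst 33342, widefield high-content imaging; amiodarone as positive and DMSO as negative control.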
% is set by controls: 0 for no effect and ±100 for the full control effect.

Regarding `CC[C@@H](N)CO`, the Potency entry in experiment [1], in experiment [2], in experiment [3], in experiment [4], in experiment [5] and in experiment [6] was “inactive” each time. The Potency result in experiment [7], in experiment [8], in experiment [9], in [10], in [11] and in experiment [12] was “inactive” each time. Moreover, the Potency result in experiment [13], in experiment [14], in experiment [15] and in [16] was “inactive” in each case.

`CCCCCCC(O)CCCCCCCCCCC(=O)O` (configuration not stated): the Potency result in experiment [1], in experiment [2], in experiment [3], in [4], in experiment [5] and in experiment [6] was “inactive” throughout. Further, the Potency result in experiment [7], in experiment [8], in [9], in [10], in experiment [17] and in experiment [12] was “inactive” each time. Further, the Potency result in experiment [13], in [14], in [15] and in experiment [16] was “inactive” in each case. Also, the Potency in experiment [18] is 27.4 µM (active).

In the case of `O=C1CC2(CCCC2)CC(=O)N1CCCCN1CCN(c2ncccn2)CC1`, the Potency entry in experiment [1], in [3], in experiment [4], in experiment [6], in experiment [7] and in [8] was “inactive” throughout. The Potency entry in [9], in [10], in experiment [12], in experiment [13], in experiment [14] and in experiment [15] was “inactive” in each case. For the same compound, the Potency entry in [16] was “inactive”. Further, the Potency in experiment [2] is 43.6 µM (active) and inactive; in [5], 49 µM (active) and inactive; in experiment [18] it was 19.3 µM (active) and inactive.

With `CC(C)C(=O)c1c(C(C)C)nn2ccccc12`, the Potency entry in [1], in [2], in experiment [3], in experiment [4], in [5] and in [6] was “inactive” throughout. Further, the Potency entry in experiment [7], in [8], in [9], in experiment [10], in experiment [17] and in experiment [12] was “inactive” in each case. The Potency entry in experiment [14], in [15] and in experiment [16] was “inactive” throughout. Further, the PLD induction in experiment [19] is -2.74% [at 7.66 µM] (inactive).

For `CC(C)(C)c1ccccc1`, the Potency result in experiment [1], in experiment [2], in experiment [3], in experiment [4], in experiment [5] and in [6] was “inactive” throughout. Moreover, the Potency result in experiment [7], in [8], in experiment [9], in experiment [10], in experiment [17] and in [13] was “inactive” throughout. The Potency result in [14], in experiment [15] and in experiment [18] was “inactive” in each case.

Take `COC(c1ccccc1)(c1ccccc1)[C@H](Oc1nc(C)cc(C)n1)C(=O)O`: the Potency result in experiment [1], in [2], in [3], in experiment [4], in experiment [5] and in [6] was “inactive” each time. The Potency result in [7], in experiment [9], in experiment [10], in [19], in [12] and in experiment [13] was “inactive” each time. Also, the Potency result in [14], in experiment [15], in experiment [16] and in experiment [18] was “inactive” throughout.

On to `Cc1cc(C(C)(C)C)c(O)c(C(C)(C)C)c1`, for which the Potency result in [1], in experiment [2], in experiment [3], in experiment [4], in experiment [5] and in [6] was “inactive” in each case. Also, the Potency entry in experiment [7], in [9], in experiment [10], in experiment [17], in experiment [19] and in [13] was “inactive” each time. Moreover, the Potency entry in experiment [14], in [15], in experiment [16] and in experiment [18] was “inactive” throughout.
